# Test results reported in the supplement of paper PMC10338343.
# ± gives the standard deviation.
# Experiments:
# [1] = tested on: MILI (PIWIL2) piRISC loaded with L1MC piRNA (26 nt); experiment: pre-steady-state target cleavage rate (min^-1); guide: L1MC piRNA 5'p-UAACUAAAUACUAUGCAAGCUGUAGG; higher = faster piRNA-guided slicing of the target
# How it was run: (§1)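 Cleave-'n-Seq used a transcribed, DNA-blocked target RNA library at 0.1 nM and active affinity-purified piRISC with one synthetic guide at 1 nM, with or without 500 nM GTSF1 partner protein, in HEPES–potassium acetate buffer at 33 °C for 0–8 or 0–960 min. Uncleaved targets were sequenced and normalised to depth and to weakly complementary targets, and three trials were pooled with k3 capped at 0.0001 min^-1. The pre-steady-state cleavage rate was estimated by a burst-and-steady-state fit.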
# [2] = tested on: EfPiwi piRISC loaded with L1MC piRNA (26 nt); experiment: pre-steady-state target cleavage rate (min^-1); auxiliary factor: 500 nM Ephydatia muelleri Gtsf1; guide: L1MC piRNA 5'p-UAACUAAAUACUAUGCAAGCUGUAGG; MIWI and MILI are mouse PIWI proteins and EfPiwi is from a freshwater sponge; tags in brackets are library labels; higher = faster piRNA-guided slicing of the target
# How it was run: as §1
# [3] = auxiliary factor: 500 nM mouse GTSF1
# [4] = auxiliary factor: none (no GTSF1)
Sequence,"pre-steady-state target cleavage rate [1, 3]","pre-steady-state target cleavage rate [1, 4]",pre-steady-state target cleavage rate [2]
UCCUGGAUCAGCGUUGCAUAGUAUUUAGUUA,0.212 ± 0.016,0.00789 ± 0.0028,0.021 ± 0.0057
UCCUCCUACAGCUAGCAUAGUUUUUAGUUA,0.0658 ± 0.011,0.00299 ± 0.0026,0.00442 ± 0.0017
UCCUGGAACAGCUUCCAUUGUAUUUAGUUA,0.11 ± 0.019,0.00471 ± 0.0022,0.00345 ± 0.0017
UCCUGGUACGGCUUGCAUAGUAUUUAGUUA,0.195 ± 0.03,0.0133 ± 0.0047,0.00921 ± 0.0043
UCCUCCUACAGCUUGGAUAGUAUAUAGUUA,0.195 ± 0.022,0.0033 ± 0.0023,0.00941 ± 0.0032
UCCUGGAUCAGCUUGCUUAGUAUUUAGUUA,0.248 ± 0.019,0.0092 ± 0.0031,0.0228 ± 0.0071
UCCUCCUAGUCCUUGCAUAGUAUUUAGUAA,0.102 ± 0.018,0.0027 ± 0.0023,0.00549 ± 0.0034
UCCUCCUACAGCUCGCAUAGUAUUUAGUUA,0.288 ± 0.019,0.0109 ± 0.0027,0.0845 ± 0.019
UCCUGGAUCAGCUCGCAUAGUAUUUAGUUA,0.284 ± 0.019,0.00608 ± 0.0029,0.0549 ± 0.013
UCCUGCUACACCUUGCAUAGUAAUUAGUUA,0.157 ± 0.026,0.00684 ± 0.002,0.00647 ± 0.0028
UCCUGGUACAGCUAGCUUAGUAUUUAGUUA,0.248 ± 0.023,0.00768 ± 0.0025,0.00544 ± 0.0027
UCCUGGAUGUGCGUUGCAUAGUAUUUAGUUA,0.145 ± 0.016,0.00925 ± 0.0032,0.00539 ± 0.0024
UCCUGGAAGACCUUGCAUAGUAUUUAGUUA,0.212 ± 0.02,0.00774 ± 0.0029,0.00668 ± 0.003
UCCUGCUACUGCUUGCAUAGUAUUUAGUUA,0.234 ± 0.025,0.00705 ± 0.0018,0.00883 ± 0.003
UCCUGCUUCAGCUUGCAUAGUAUUUAGAUA,0.165 ± 0.025,0.00373 ± 0.002,0.00521 ± 0.0024
UCCUCCUACAGCUUGCAUAGUACUUAGUUA,0.277 ± 0.018,0.00759 ± 0.002,0.013 ± 0.0053
UCCUGGAUCAGCUUGCAUAGUAAUAAGUUA,0.189 ± 0.019,0.00409 ± 0.0028,0.00234 ± 0.0018
UCCUCCUACAGCUUGCAUAGUAUAAAGUUA,0.137 ± 0.023,0.00301 ± 0.0023,0.00527 ± 0.0031
UCCUGCUACUGCUUGCAUUGUAUUUAGUUA,0.211 ± 0.018,0.0081 ± 0.0024,0.00835 ± 0.0023
UCCUGGAUGAGCUUGCCUAGUAUUUAGUUA,0.194 ± 0.014,0.00475 ± 0.0027,0.00623 ± 0.0037
UCCUCGUACAGGUUGCAUAGUAUUUAGUUA,0.249 ± 0.01,0.00988 ± 0.0022,0.0399 ± 0.0088
UCCUCCUACUGCUUGCAUAGAAUUUAGUUA,0.0415 ± 0.0062,0.00232 ± 0.002,0.00761 ± 0.0021
UCCUGGAUGUCGUGCAUAGUAUUUAGUUA,0.115 ± 0.014,0.00386 ± 0.0022,0.00802 ± 0.003
UCCUGGUACAGCAUGCAUUGUAUUUAGUUA,0.167 ± 0.016,0.0119 ± 0.0038,0.00628 ± 0.0022

Sequence,"pre-steady-state target cleavage rate [1, 3]","pre-steady-state target cleavage rate [1, 4]",pre-steady-state target cleavage rate [2]
UCCUGGUACAGCUUGACAUAGUAUUUAGUUA,0.231 ± 0.025,0.00764 ± 0.0035,0.0102 ± 0.003
UCCUGGUACAGCUUGCAUGGUAUUUAGUUA,0.298 ± 0.021,0.0136 ± 0.0044,0.00828 ± 0.0033
UCCUGGUACUGCUUGCAUUGUAUUUAGUUA,0.0791 ± 0.015,0.00624 ± 0.0037,0.00516 ± 0.0027
UCCUGGUACAGCCUGCAUAGUAUUUAGUUA,0.186 ± 0.024,0.0143 ± 0.004,0.00984 ± 0.0036
UCCUGGAUCAGCUUCGCAUAGUAUUUAGUUA,0.309 ± 0.02,0.00591 ± 0.0024,0.0389 ± 0.009
UCCUGGAACUGCUUGCAUAGUUUUUAGUUA,0.0358 ± 0.0071,0.00455 ± 0.0018,0.00498 ± 0.0026
UCCUGGAUGUGCUUGCAUAGUAUAAAGUUA,0.0611 ± 0.011,0.00318 ± 0.0025,0.00378 ± 0.0034
UCCUGGUAACAGCUUGCAUAGUAUUUAGUUA,0.244 ± 0.02,0.016 ± 0.0044,0.0495 ± 0.011
UCCUGCUAGAGCUUGCAUAGUAUUUUGUUA,0.172 ± 0.025,0.00521 ± 0.0022,0.00421 ± 0.0016
UCCUGGAUGACCAUGCAUAGUAUUUAGUUA,0.0729 ± 0.022,0.00375 ± 0.0034,0.00488 ± 0.0028
UCCUGCUACAGCUUGCAUAGUUAUUAGUUA,0.0372 ± 0.013,0.00337 ± 0.002,0.00354 ± 0.0022
UCCUGCUACACCAUGCAUAGUAUUUAGUUA,0.223 ± 0.015,0.00794 ± 0.0027,0.00582 ± 0.003
UCCUGGAUGACUUGCAUAGUAUUUAGUUA,0.171 ± 0.014,0.004 ± 0.0027,0.0058 ± 0.0023
UCCUGCUUCAGCUUGCAUAGUAAUUAGUUA,0.253 ± 0.022,0.00622 ± 0.0021,0.00863 ± 0.003
UCCUCCUUCAGCUUGCAUAGUAUUUAGAUA,0.157 ± 0.022,0.00242 ± 0.0024,0.00476 ± 0.0027
UCCUGGAUCAGCUUGGCAUAGUAUUUAGUUA,0.3 ± 0.061,0.00341 ± 0.0025,0.0127 ± 0.0034
UCCUGCUACAGCUCGCAUAGUAUUUAGUUA,0.264 ± 0.015,0.00757 ± 0.0027,0.0122 ± 0.0028
UCCUCCUACAGCUUGGAUAGUAUUAAGUUA,0.134 ± 0.017,0.00275 ± 0.0027,0.00905 ± 0.0043
UCCUGGAUCAGGUUGCAUAGUAUUUUGUUA,0.101 ± 0.015,0.00364 ± 0.0028,0.00406 ± 0.0022
UCCUCCUACAGCUAGCAUAGUAUUAAGUUA,0.205 ± 0.019,0.0038 ± 0.0018,0.00633 ± 0.0029
UCCUGCUACAGCUAGGAUAGUAUUUAGUUA,0.259 ± 0.015,0.00677 ± 0.0024,0.011 ± 0.0037
UCCUGGAUCAGCAUGCAAAGUAUUUAGUUA,0.098 ± 0.011,0.0074 ± 0.0018,0.0037 ± 0.0031
UCCUGCAUGAGCUUGCAUAGUAUUUAGUUA,0.265 ± 0.019,0.01 ± 0.0025,0.0163 ± 0.0047
